This is an account of results in PubChem BioAssay AID1626 (SRMLSC, 2009).

Each structure is given as a SMILES string. Hit rate of the full screen: of about 220,000 compounds, about 2,000 (0.91%) were called active. Not shown: some 2% with an inconclusive outcome. Not all results are given here. Potency and affinity values are given separately. Unmarked numbers belong to inactive results. No stated cut-off is given here; in the data, inconclusive means inhibition above about 80% without an active follow-up result; inactive means below that; test concentration not stated here.

This assay in a line: M. tuberculosis H37Rv growth inhibitors, H37Rv strain (AID 1626).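 Further: bacteria incubated seven days before Alamar blue readout; 0% = bacteria only wells and 100% = bacteria with antibiotic wells.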 Particulars: stronger effect = higher value, concentration not given here.
Consider `O=C(NCCCN1CCOCC1)C(C(=O)NCCCN1CCOCC1)c1ncc(C(F)(F)F)cc1Cl`, for which the inhibition (commonly the relative decrease from the control value, in per cent) was -6.54%.

For `O=C1CC(C(=O)O)S/C(=N\N=C\c2ccc(Br)cc2)N1` (stereo not drawn), the inhibition was -6.35%. Under `COc1cccc(OC)c1C(=O)NNC(=O)c1ccc(F)cc1` stands -2.49%; under `COc1ccccc1CN1C[C@@H]2C[C@@H](c3cccc(C)c3)N3CCC[C@@]23C1=O`, 4.89%.

Regarding `CCN(CC)S(=O)(=O)c1ccc(N/N=C(\C)c2ccc3c(c2)OCO3)c([N+](=O)[O-])c1`, the inhibition was 2.18%.

Turning to `NC(=O)N/N=C/c1coc2ccc(O)cc2c1=O`, the inhibition is -3.42%. To `Cc1cccnc1NC(=O)c1ccc([N+](=O)[O-])o1` belongs 2.32%; to `Cc1cccc(NC(=O)c2ccc([N+](=O)[O-])o2)n1`, 3.18%; to `NS(=O)(=O)c1ccc(O)c(NC(=O)c2ccc([N+](=O)[O-])o2)c1`, -1.93%.

Regarding `Cc1ccnc(NC(=O)c2ccc([N+](=O)[O-])o2)c1`, the inhibition was 5.02%. Under `Cc1cc(C)nc(NC(=O)c2ccc([N+](=O)[O-])o2)n1` stands -5.31%; under `O=C(Nc1ncccn1)c1ccc([N+](=O)[O-])o1`, 0.82%.

With `C=CCNC(=O)c1ccc2c(c1)S(=O)(=O)c1ccccc1C2=O`, the inhibition is -9.32%. With `COc1cc(C(=O)N2CCN(c3ccccc3)CC2)c([N+](=O)[O-])cc1OC`, the inhibition is 3.88%. As to `CN(C)c1ccc(CC(=O)c2nc3ccccc3s2)cc1`, the inhibition was -5.99%. With `CCCSc1nnc(NC(=O)Nc2ccc(F)cc2)s1`, the inhibition is 17%. `O=C(NCC1CCCN(Cc2cccc(C(F)(F)F)c2)C1)c1ccc(F)cc1` (stereo not drawn): the inhibition was -2.43%. Regarding `Cn1cc(/C=C(\C#N)C(=O)Nc2ncc(Cc3ccc(Cl)cc3)s2)c2ccccc21`, the inhibition was 1.97%.

On to `Cn1cc(/C=C(\C#N)C(=O)Nc2ncc(Cc3cccc(Cl)c3)s2)c2ccccc21`, for which the inhibition is 4.07%.

For the compound `COC(C/C=C/[C@H](O)[C@H](C)OCc1ccccc1)OC`, the inhibition is -0.67%. Regarding `O=[N+]([O-])c1ccc(N=Nc2ccc(O)cc2O)cc1`, the inhibition was 5.58%.

Regarding `O=c1[nH]c(O)c(N=Nc2ccc([N+](=O)[O-])cc2)c(=O)[nH]1`, the inhibition is -0.55%. To `COC(=O)CCC(=O)N1CCc2cc(S(=O)(=O)N3CCN(c4ccccc4Cl)CC3)ccc21` belongs 3.32%. Consider `CN(C)c1ccc(C(=S)N2CCCCC2)cc1Br`, for which the inhibition is 6.15%. `Cc1ccc(CN=c2c([N+](=O)[O-])nn(-c3cccc(C)c3)n2O)cc1`: the inhibition was -1.44%. On to `O=[N+]([O-])c1nn(-c2cccc(Cl)c2)n(O)c1=NCc1cccnc1`, for which the inhibition is 6.16%. Under `Cc1cc(C)cc(N=c2c([N+](=O)[O-])nn(-c3ccc(Cl)cc3)n2O)c1` stands 48.3%; under `Cc1cccc(N=c2c([N+](=O)[O-])nn(-c3ccc(Cl)cc3)n2O)c1`, 36.6%.
